Source: ChEMBL document CHEMBL3988442, “University of Dundee, Small-Polar-MMV Screening Library” (2021)
For some of these results: Results with a measured potency or affinity are listed apart.

Columns and labels:
Design in all cases: scale not given: direction of the effect not stated beside the values
[1] = biological target: Protein translocase subunit SecA (Escherichia coli (strain K12)) (UniProt P10408); test: Assay to Identify E. coli SecA ATPase Inhibitors; assay type: functional; conditions: 30 µM
Chain of Protein translocase subunit SecA (Escherichia coli (strain K12)) (P10408 whole entry): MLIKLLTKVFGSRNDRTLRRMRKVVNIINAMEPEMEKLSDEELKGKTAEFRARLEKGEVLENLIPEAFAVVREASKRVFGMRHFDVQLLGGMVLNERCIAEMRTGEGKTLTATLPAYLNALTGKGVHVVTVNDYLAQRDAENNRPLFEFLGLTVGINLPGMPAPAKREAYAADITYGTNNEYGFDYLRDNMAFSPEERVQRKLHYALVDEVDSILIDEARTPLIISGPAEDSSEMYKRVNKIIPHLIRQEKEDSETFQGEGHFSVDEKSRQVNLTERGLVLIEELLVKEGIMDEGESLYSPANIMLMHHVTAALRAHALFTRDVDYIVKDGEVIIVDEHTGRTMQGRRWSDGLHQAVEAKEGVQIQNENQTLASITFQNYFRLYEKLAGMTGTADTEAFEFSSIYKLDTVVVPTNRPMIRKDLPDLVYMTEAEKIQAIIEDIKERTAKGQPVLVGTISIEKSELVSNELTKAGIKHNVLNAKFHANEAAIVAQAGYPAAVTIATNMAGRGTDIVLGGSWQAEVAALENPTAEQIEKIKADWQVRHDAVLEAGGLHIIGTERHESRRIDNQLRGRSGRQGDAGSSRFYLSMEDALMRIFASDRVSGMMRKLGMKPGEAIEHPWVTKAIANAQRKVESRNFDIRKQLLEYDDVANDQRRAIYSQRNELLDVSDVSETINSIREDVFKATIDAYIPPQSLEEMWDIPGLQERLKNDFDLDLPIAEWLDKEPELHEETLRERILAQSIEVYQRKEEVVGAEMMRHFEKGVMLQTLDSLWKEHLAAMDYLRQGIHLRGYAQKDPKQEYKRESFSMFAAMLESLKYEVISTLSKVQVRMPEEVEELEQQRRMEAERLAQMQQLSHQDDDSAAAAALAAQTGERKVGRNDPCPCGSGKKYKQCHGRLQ

[2] = biological target: T1, Ubiquitin-activating enzyme e1, putative (Leishmania donovani (strain BPK282A1)) (UniProt E9BSI1); test: Leishmania donovani Ubiquitin Activating Enzyme (LdE1); assay type: functional; conditions: 30 µM
T1 sequence (whole entry): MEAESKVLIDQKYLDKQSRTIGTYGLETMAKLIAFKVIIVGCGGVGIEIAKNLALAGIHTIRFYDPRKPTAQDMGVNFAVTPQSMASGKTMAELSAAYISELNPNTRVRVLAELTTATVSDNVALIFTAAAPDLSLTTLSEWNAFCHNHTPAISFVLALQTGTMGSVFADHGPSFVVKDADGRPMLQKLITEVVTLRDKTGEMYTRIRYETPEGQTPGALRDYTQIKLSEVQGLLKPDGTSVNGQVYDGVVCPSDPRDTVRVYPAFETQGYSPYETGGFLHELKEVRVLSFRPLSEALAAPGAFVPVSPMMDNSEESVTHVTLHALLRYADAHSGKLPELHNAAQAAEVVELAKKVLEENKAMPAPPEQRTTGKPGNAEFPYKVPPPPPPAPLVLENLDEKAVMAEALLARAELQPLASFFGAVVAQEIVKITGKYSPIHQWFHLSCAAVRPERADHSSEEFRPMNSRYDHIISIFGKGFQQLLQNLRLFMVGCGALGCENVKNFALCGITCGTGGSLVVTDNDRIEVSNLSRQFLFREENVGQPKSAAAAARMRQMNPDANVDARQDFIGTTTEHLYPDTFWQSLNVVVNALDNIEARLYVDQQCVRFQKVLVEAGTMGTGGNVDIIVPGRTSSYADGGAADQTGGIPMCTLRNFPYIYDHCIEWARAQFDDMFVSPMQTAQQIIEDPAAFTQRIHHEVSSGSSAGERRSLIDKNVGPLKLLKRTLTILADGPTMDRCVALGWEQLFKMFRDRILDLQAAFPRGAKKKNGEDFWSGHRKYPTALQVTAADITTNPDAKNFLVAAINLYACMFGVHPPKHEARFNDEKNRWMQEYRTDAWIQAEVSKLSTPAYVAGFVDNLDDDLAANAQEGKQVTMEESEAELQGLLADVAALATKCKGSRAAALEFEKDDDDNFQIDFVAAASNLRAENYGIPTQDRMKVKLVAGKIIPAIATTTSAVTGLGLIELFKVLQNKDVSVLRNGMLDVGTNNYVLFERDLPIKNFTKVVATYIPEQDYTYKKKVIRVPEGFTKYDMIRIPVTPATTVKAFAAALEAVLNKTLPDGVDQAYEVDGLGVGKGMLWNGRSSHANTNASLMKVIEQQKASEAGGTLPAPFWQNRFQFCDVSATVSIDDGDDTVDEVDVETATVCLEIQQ

[3] = biological target: AMP-activated protein kinase, AMPK (Homo sapiens) (UniProt P54646+O43741+P54619+Q9UGJ0+Q9Y478+Q13131+Q9UGI9); test: AMP-dependent Kinase enzyme assay. An in vitro enzyme assay that detects ADP turnover that is directly proportional to AMPK activity. This uses naive AMPK that is activated during the assay with MK-8722; assay type: functional; conditions: 30 µM
[4] = biological target: Sialic acid-binding Ig-like lectin 9 (Homo sapiens) (UniProt Q9Y336); test: Hs-Siglec9 ALPHAscreen SOP 20170721; conditions: 10 µM
Chain of Sialic acid-binding Ig-like lectin 9 (Homo sapiens) (Q9Y336 whole entry): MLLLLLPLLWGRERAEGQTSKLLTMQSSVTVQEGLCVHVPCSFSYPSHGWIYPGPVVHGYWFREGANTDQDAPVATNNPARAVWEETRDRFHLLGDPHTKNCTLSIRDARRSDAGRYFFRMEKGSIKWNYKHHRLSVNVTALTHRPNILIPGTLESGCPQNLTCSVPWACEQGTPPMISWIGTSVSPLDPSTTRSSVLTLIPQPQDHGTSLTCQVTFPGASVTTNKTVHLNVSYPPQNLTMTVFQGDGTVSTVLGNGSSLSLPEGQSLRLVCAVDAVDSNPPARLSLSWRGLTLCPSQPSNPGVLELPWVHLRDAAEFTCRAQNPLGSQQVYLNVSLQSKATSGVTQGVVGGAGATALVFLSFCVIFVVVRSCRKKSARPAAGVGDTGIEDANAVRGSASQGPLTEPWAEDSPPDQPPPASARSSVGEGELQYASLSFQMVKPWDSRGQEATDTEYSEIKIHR

[5] = tested on: Trypanosoma cruzi; test: Trypanosoma cruzi phosphomannomutase and mannose-1-phosphate guanylyltransferase assay; assay type: functional; conditions: 10 µM
[6] = biological target: T2, Arginase-2, mitochondrial (Homo sapiens) (UniProt P78540); test: in vitro enzyme assay to detect the production of urea directly proportional to the activity of Arginase II; assay type: functional; conditions: 33.3 µM; note: in the data most compounds retested in dose-response had high values
T2 sequence (whole entry): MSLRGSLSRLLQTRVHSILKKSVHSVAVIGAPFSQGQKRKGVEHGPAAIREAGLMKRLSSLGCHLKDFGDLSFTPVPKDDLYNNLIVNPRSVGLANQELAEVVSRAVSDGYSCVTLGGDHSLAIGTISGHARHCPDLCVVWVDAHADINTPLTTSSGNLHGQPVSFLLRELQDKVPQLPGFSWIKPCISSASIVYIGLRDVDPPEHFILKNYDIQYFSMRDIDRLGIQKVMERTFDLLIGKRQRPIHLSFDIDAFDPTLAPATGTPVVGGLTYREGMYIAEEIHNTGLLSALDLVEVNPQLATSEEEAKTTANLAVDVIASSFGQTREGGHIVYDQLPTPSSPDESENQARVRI

[7] = biological target: T3, Proteasome subunit beta (Trypanosoma cruzi) (UniProt O96673); test: Trypanosoma cruzi proteasome chymotrypsin-like activity (TcProtChymo) assay.; note: in the data most compounds retested in dose-response had high values; assay type: functional; conditions: 9.37 µM
T3 sequence (whole entry): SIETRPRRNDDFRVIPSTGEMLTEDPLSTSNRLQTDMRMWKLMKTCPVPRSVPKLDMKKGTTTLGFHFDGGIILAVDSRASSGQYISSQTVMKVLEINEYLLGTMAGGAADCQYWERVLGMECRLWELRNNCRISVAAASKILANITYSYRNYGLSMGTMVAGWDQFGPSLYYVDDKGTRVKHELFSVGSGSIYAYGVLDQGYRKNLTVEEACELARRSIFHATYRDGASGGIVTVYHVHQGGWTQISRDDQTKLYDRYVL

[8] = species: Homo sapiens; test: To identify inhibition of the IFN signalling (Jak-Stat) pathway via expression of an eGFP reporter gene under the control of an IFN-stimulated response element (ISRE) containing MxA promoter.; assay type: functional; conditions: 30 µM
[9] = biological target: T4, Tyrosyl-tRNA synthetase, putative (Trypanosoma cruzi (strain CL Brener)) (UniProt Q4DSP6); test: Trypanosoma cruzi tyrosyl tRNA synthetase (TcYRS) _High Tyrosine SOP; assay type: functional; conditions: 30 µM; note: in the data most compounds retested in dose-response had high values
T4 sequence (whole entry): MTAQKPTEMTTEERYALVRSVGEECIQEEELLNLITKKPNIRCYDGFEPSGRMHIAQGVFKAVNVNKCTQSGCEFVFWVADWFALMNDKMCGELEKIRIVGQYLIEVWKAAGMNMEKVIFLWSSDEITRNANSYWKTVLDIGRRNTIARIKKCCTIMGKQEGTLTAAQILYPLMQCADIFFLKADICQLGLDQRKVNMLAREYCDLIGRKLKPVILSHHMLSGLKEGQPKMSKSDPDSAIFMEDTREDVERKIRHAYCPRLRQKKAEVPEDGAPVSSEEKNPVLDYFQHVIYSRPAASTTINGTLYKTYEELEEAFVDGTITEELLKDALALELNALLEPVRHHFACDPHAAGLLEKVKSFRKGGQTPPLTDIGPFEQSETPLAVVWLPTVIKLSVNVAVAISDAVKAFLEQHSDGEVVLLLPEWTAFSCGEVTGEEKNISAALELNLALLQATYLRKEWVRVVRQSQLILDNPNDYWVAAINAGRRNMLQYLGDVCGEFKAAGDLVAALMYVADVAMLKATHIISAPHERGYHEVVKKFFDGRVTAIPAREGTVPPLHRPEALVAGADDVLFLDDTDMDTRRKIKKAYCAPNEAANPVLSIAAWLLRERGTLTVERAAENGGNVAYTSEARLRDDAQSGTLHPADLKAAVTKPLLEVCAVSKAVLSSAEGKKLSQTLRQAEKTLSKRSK

[10] = biological target: T4, Tyrosyl-tRNA synthetase, putative (Trypanosoma cruzi (strain CL Brener)); test: Trypanosoma cruzi tyrosyl tRNA synthetase (TcYRS) SOP; assay type: functional; conditions: 30 µM
[11] = biological target: Chromo domain-containing protein 1 (Saccharomyces cerevisiae (strain ATCC 204508 / S288c) (Baker's yeast)) (UniProt P32657); test: ScCHD-1 Enzyme Inhibition Assay; assay type: functional; conditions: 30 µM; note: in the data most compounds retested in dose-response had high values
Chain of Chromo domain-containing protein 1 (Saccharomyces cerevisiae (strain ATCC 204508 / S288c) (Baker's yeast)) (P32657 whole entry, the tested form may be a part): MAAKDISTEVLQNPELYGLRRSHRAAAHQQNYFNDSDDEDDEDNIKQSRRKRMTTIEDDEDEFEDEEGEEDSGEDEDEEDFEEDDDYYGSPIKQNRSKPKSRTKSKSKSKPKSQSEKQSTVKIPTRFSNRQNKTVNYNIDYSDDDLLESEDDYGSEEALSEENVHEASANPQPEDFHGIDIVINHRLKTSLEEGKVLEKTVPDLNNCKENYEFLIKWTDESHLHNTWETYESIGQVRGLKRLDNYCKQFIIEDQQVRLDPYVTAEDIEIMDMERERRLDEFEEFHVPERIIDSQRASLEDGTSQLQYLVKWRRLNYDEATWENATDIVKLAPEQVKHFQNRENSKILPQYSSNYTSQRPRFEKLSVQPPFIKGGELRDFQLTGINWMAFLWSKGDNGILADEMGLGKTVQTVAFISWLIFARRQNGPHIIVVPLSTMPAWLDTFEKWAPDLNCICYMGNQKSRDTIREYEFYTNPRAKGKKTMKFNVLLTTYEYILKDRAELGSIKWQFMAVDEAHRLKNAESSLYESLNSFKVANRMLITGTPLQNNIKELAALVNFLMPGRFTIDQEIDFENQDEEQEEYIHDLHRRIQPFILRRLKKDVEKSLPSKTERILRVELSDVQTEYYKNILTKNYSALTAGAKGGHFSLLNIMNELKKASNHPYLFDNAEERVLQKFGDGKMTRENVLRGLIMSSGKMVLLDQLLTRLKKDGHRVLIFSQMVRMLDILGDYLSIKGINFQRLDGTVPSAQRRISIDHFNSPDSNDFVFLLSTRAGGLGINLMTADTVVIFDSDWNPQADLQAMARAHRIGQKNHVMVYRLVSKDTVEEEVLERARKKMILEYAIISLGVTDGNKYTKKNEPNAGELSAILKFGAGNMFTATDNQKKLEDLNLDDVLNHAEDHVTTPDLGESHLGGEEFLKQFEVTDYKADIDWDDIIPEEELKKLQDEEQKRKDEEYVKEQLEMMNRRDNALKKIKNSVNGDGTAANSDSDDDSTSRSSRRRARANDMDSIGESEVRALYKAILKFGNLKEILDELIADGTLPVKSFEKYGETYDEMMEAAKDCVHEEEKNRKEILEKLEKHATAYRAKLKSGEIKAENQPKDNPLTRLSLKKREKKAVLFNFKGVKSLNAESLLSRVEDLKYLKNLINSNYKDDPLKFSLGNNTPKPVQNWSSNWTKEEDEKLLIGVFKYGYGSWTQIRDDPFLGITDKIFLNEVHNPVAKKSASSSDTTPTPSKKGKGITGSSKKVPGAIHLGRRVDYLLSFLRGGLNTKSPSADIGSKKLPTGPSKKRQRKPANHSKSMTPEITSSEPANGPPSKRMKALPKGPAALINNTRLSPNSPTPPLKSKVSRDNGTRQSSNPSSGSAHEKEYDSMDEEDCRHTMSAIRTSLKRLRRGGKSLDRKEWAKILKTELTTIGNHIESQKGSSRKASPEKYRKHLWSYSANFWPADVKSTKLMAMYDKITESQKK

Row | Compound | Percent Effect [1] [%] | Percent Effect [2] [%] | Percent Effect [3] [%] | Percent Effect [4] [%] | Percent Effect [5] [%] | Percent Effect [6] [%] | Percent Effect [7] [%] | Percent Effect [8] [%] | Percent Effect [9] [%] | Percent Effect [10] [%] | Percent Effect [11] [%]
1 | Fc1ccc(CN2CCCN(Cc3cscn3)CC2)cc1 | -1.59 | 18.2 | -0.0725 | -10.1 | -1.27 | 1.05 | 9.46 | 30.6 | 8.57 | 25.9 | -21.9
2 | COCC(=O)N1CCN(C(=O)c2scnc2C)CC1 | -4.41 | 7.89 | 1.74 | 5.01 | 2.82 | -4.73 | 12.4 | 19.8 | 1.06 | 10.4 | 0.643
3 | CCCNC(=O)CNc1cc(C#N)ccc1OCC | -6.04 | 22.8 | -6.15 | 3.16 | 4.82 | -6.46 | 11.7 | 11.7 | 4.43 | 21.5 | -7.89
4 | Cn1cc(C(=O)NC2CCN(C(=O)NCCSC(F)(F)F)CC2)cn1 | -1.89 | 13.9 | 2.72 | 2.15 | -1.13 | -0.215 | 13 | 8.82 | 9.38 | 17.7 | -19.9
5 | Cc1nnc2n1CCN(Cc1ncc(-c3ccc(Cl)cc3)o1)C2 | -5 | -18.4 | 8.78 | 14.6 | 3.38 | 2.3 | -0.167 | 7.71 | 5.39 | 7.32 | -5.79
6 | Cc1noc([C@H]2C[C@H]3OCC[C@H]3N(S(=O)(=O)C3CC3)C2)n1 | 0.988 | 11 | -4.86 | 7.79 | -1.19 | -1.6 | 16.7 | 3.43 | 9.38 | 18.5 | -0.433
7 | Cc1noc2ncc(C(=O)NCC3CCOC3)cc12 (stereo unspecified) | -4.3 | 0 | -6.17 | -5.94 | -6.96 | 1.53 | 6.35 | 26.5 | 2.45 | 0 | -12.5
8 | COc1cccc(CN(C)S(=O)(=O)N2CCOCC2)c1 | -1.1 | 13.2 | 1.96 | -0.478 | 2.63 | -10.7 | 22.1 | 23.5 | 5.32 | 18.2 | -6.9
9 | CC(C)NC(=O)N1CCC2(CC(C(=O)NCc3cccnc3)=NO2)C1 (stereo unspecified) | -0.964 | 2.67 | 4.37 | 10.3 | -5.99 | -2.69 | 8.89 | 8.43 | -3.12 | 0 | 1.61
10 | c1ccc(CN2CC[C@@H]3O[C@H](COCc4ccncc4)CC[C@@H]32)nc1 | -0.0418 | 10.7 | -4.7 | -5.18 | -8.46 | 5.83 | 9.07 | -4.23 | 4.25 | 8.97 | -2.83
11 | COCCN(C)C(=O)Cn1cccc(OC)c1=O | -0.736 | 5.48 | -9.15 | 4.8 | -8.53 | 3.99 | 18.4 | 4.06 | -3.12 | -1.24 | -2.41
